“And” between values parts separate entries of the source, which are not always exact repeats. Equal entries are not always repeated. The panel holds about 83,000 compounds, 20% with a hit somewhere; the sample as a whole holds those more often.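 Values shown are percent growth following 48 h exposure of cells in 96-well plates to a single concentration of compound; below 10 was considered active.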 The source made the active and inactive calls.

Drawing on PubChem BioAssay (NCI), this text covers growth for 36 compounds.

For the first assay, the system named is SR leukemia. Kind of assay: NCI-60 one-dose screen, 48 h (100 = growth as untreated, 0 = no growth, -100 = all killed). Conditions: 1 µM. Here is the method: Growth inhibition of the SR human tumor cell line is measured as a screen for anti-cancer activity. Cells are grown in 96 well plates and exposed to the test compound for 48 hours. Compounds are tested at a single concentration, which is 10^-5 M for most compounds. The reported endpoint is percent growth (GI% or GIPRCNT), where numbers from 0 - 100% represent growth inhibition, and numbers from -100% - 0 represent cell death. For example, a value of 40 represents 60% growth inhibition. A value of 0 means no net growth occurred over the course of the experiment. A value of -40 indicates 40% of cells at the beginning of the experiment died by the end of the experiment. A value of -100 means all cells are dead at the end of the experiment.
NCI-60 Human Tumor Cell Lines Screen was performed using the standard one-dose NCI protocol, which is described in more detail at https://dtp.cancer.gov/discovery_development/nci-60/default.htm.
Compounds with GIPRCNT values below 10 were considered active. Activity score was based on GIPRCNT using the following formula: […]
Score is 0 for GIPRCNT values of 100 or above, 50 for GIPRCNT values of 0, and 100 for GIPRCNT values of -100.
Take `CNC(=O)c1cc(Oc2ccc(CC(=O)Nc3cc(C(C)(C)C)nn3C)cc2)ccn1`: the growth was 82.7% (inactive).

Staying with this assay, now noted: 10 µM.
For the compound `CC#C[C@]1(O)CC[C@H]2[C@@H]3CCC4=CC(=O)CCC4=C3[C@@H](c3ccc4c(c3)OCO4)C[C@@]21C`, the growth is 60.8% (inactive).
Same read-out and setting: the result for `O=C(O)c1sccc1O` reads 67.7% (inactive); that for `COc1ccc(Cl)cc1C(=O)NCCc1ccc(S(=O)(=O)NC(=O)NC2CCCCC2)cc1`, 105% (inactive) and 90% (inactive).

The same assay, now with this note: 10 µM unless noted.
Take `CC(=O)Nc1ccc(O)cc1`: the growth was 117% (inactive) and 98.7% (inactive).
The same measure, in the same setting: the result for `CC1(C)[C@@H](OC(=O)CCC(=O)O)CC[C@]2(C)[C@H]3C(=O)C=C4[C@@H]5C[C@@](C)(C(=O)O)CC[C@]5(C)CC[C@@]4(C)[C@]3(C)CC[C@@H]12` reads 94.3% (inactive) and -13% (active); that for `CC1CCCC(=O)O1` (stereo not given), 104% (inactive); that for `COc1cc2nc(N3CCC[C@@H](NC(=O)C4COc5ccccc5O4)C3)nc(N)c2cc1OC` (stereo not given in full), 88.3% (inactive) and 91.2% (inactive).
Same read-out and setting: the figure for `O=C1C2=C(C(=O)c3ccccc31)C(O)(S(=O)(=O)O)C(O)(S(=O)(=O)O)C1N=CC=CC21` (stereo not given) is 12.6% (inactive) and 61.2% (inactive).
Still for that read-out and setting: the figure for `CCOc1ccc2cc(-c3nn(CC4CCN(C)CC4)c4ncnc(N)c34)ccc2c1` is 65.4% (inactive) and -27.1% (active).
On to `c1ccc(NCc2ccc3c(c2)OCO3)cc1`, for which the growth was 92.5% (inactive) and 92.2% (inactive).
The same measure, in the same setting: the result for `CC12CCC(CC1)C(C)(C)O2` reads 88.8% (inactive); that for `Cc1n[nH]c(=O)n(/N=C\c2c[nH]c3ccccc23)c1=O`, 108% (inactive).
Take `Nc1ccccc1SC1CC(=O)N(c2cccc3ccccc23)C1=O` (stereo not given): the growth is 88% (inactive).
Still for that read-out and setting: the result for `O=C(O)c1cc(C(=O)O)cc([N+](=O)[O-])c1` reads 86.4% (inactive); that for `CC(=O)Oc1cc(C(=O)O)cc(OC(C)=O)c1OC(C)=O`, 117% (inactive) and 101% (inactive).
Still for that read-out and setting: the figure for `Cc1nn(-c2ccccc2)nc1C(=O)Nc1ccccc1C(=O)NCC1CC1` is 54.5% (inactive); for `NC(=S)NN=C1CCC(C2CCCCC2)CC1` (stereo not given) it is 125% (inactive); for `N=C1N=C(N)CS1` it is 99.2% (inactive).
On the same count and under the same terms, the result for `Cc1cccc(/C=C\C(=O)c2ccccc2)c1` reads 42.8% (inactive) and -0.91% (active); that for `CC[N+](CC)(CC(=O)Nc1c(C)cccc1C)Cc1ccccc1`, 92.4% (inactive); that for `Nc1ccc2ccc(N)cc2c1`, 36.8% (inactive).
Take `COc1ccc2nc(Cl)cc(C)c2c1`: the growth is 88.2% (inactive) and 82.3% (inactive).
On the same count and under the same terms, the figure for `O=[N+]([O-])c1ccc(-n2[nH]nnc2=S)cc1` is 92.1% (inactive); for `OC1CCC(Oc2cccc3cnc(Nc4ccc5nc[nH]c5c4)nc23)CC1` (stereo not given) it is -15.3% (active) and -4.18% (active).
As for `CCN(CC)CCCC(C)N(Cc1ccccc1)CC(O)c1ccc(Cl)cc1` (stereo not given), the growth is 119% (inactive) and 98.1% (inactive).
Same read-out and setting: the figure for `CCN(CC)CCCC(C)Nc1ccnc2cc(Oc3ccccc3)ccc12` (stereo not given) is 9.09% (active) and 33.9% (inactive); for `COC(=O)c1nc(N)nc(C(=O)OC)c1C(=O)c1ccc(OC)cc1` it is 90.2% (inactive) and 22.8% (inactive); for `Nc1n[nH]c(=S)n1-c1ccc(Cl)cc1` it is 96.6% (inactive).
Same read-out and setting: the figure for `O=S1(=O)CC(Br)C(Br)C1` (stereo not given) is 53.6% (inactive); for `O=C(O)C1C2C=CC(C2)C1C(=O)O` (stereo not given) it is 108% (inactive) and 36.9% (inactive) and 94.8% (inactive).
The same measure, in the same setting: the figure for `CC(=O)NC(Cc1ccccc1)C(=O)Oc1ccc2ccccc2c1` (stereo not given) is 113% (inactive); for `Cc1ccc(S(=O)(=O)Nc2ccc3cc([N+](=O)[O-])ccc3c2[N+](=O)[O-])cc1` it is 91.8% (inactive) and 64.3% (inactive).
For `CN1CCN(CCC=C2c3ccccc3Sc3ccc(S(=O)(=O)N(C)C)cc32)CC1`, the growth is 2.47% (active).
The same measure, in the same setting: the figure for `O=[N+]([O-])c1ccccc1/C=N\Nc1ccccc1` is 98.5% (inactive) and 51.8% (inactive); for `OCCN1CCN(CCCN2c3ccccc3Sc3ccc(Cl)cc32)CC1` it is 36.6% (inactive).

The same assay, now with this note: 30 µM.
With `CNC(=O)c1cc(Oc2ccc(CC(=O)Nc3cc(C(C)(C)C)nn3C)cc2)ccn1`, the growth is 48.9% (inactive).

The assay is the same for the next values; noted with them: 100 µM.
Regarding `CC#C[C@]1(O)CC[C@H]2[C@@H]3CCC4=CC(=O)CCC4=C3[C@@H](c3ccc4c(c3)OCO4)C[C@@]21C`, the growth was -20.8% (active).
Still for that read-out and setting: the result for `O=C(O)c1sccc1O` reads 4.33% (active); that for `COc1ccc(Cl)cc1C(=O)NCCc1ccc(S(=O)(=O)NC(=O)NC2CCCCC2)cc1`, 61.3% (inactive).
